High-throughput results: PubChem, several laboratories
Shown are actives, neighbours in structure and some others; about 3.1% of the full set was active somewhere.
FadD28 FP inh: inhibitors of FadD28 bisubstrate probe binding, primary screen, biochemical, fluorescence polarization, single point. inhibition, % at 12.5 µM. AID 588549, 2011. actives 0.22% (n = 360,000). Mycobacterium tuberculosis FadD28 fatty-acid-AMP ligase; in the data active = inhibition above about 8.5%, passing the limit was not always enough
Mtb FBA inh: Mtb FBA enzyme inhibitors, primary screen, biochemical, fluorescence, strain H37Rv; purified M. tuberculosis FBA, fluorescence read-out; inhibition, % at 1 µM; AID 588726, 2011; actives 2.3% (n = 360,000); in the data active = inhibition above about 27%;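 note: 0% = vehicle and 100% = reference inhibitor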
Target sequence (P9WQA3 whole entry, looked up): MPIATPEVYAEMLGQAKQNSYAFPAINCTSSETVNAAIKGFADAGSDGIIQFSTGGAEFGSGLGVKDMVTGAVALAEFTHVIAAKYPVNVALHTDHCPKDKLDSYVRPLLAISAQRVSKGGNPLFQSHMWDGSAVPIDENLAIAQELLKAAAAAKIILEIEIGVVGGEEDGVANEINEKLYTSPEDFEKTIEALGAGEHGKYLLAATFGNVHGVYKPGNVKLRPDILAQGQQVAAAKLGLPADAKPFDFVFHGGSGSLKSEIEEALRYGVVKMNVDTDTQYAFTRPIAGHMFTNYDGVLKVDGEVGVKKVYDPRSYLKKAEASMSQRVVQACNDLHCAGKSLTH
3CLpro inhibitor: SARS-CoV 3CLpro protease inhibitors, primary screen, biochemical, quenched FRET | recombinant SARS-CoV 3CLpro, quenched FRET peptide cleavage | inhibition, % at 6 µM | actives 0.14% (n = 290,000); in the data active = inhibition above about 12%
BioA inh: M. tuberculosis BioA enzyme inhibitors, primary screen, biochemical, plate reader, single point, HTS; 7,8-diaminopelargonic acid synthase BioA (Mycobacterium tuberculosis); purified M. tuberculosis BioA enzyme; actives 0.096% (n = 360,000); inhibition, % at 9.99 µM; in the data active = inhibition above about 40%
GDH-TPI inh: GDH-TPI coupling enzyme inhibitors, primary screen, artefact control for M. tuberculosis FBA inhibitor project, biochemical, absorbance, full deck. GDH-TPI coupled enzyme counterscreen, NADH absorbance. inhibition, % at 4.8 µM. actives 1.2% (n = 360,000); in the data active = inhibition above about 30%;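 note: 0% = DMSO wells and 100% = wells lacking the enzyme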
* marks the source's active call; other numbers are inactive results; . = not tested or not shown; + = active, no number.

SMILES	FadD28 FP inh	Mtb FBA inh	3CLpro inhibitor	BioA inh	GDH-TPI inh
Cc1cccc(C(=O)Nc2sc(-c3ccccc3)cc2C(=O)O)c1	24.2*	20.5	10.7	5.0	16.9
COc1ccc(S(=O)(=O)Nc2ccc3c(c2)C(=O)N([C@@H](C)CO)C[C@H](C)[C@H](CN(C)Cc2ccc(C(=O)Nc4ccccc4N)cc2)O3)cc1	.	.	.	-1.2	.
CC(=O)c1cnc(N(C)C)s1	-0.9	2.6	0.5	-2.3	38.5*
C[C@H]1CN([C@@H](C)CO)C(=O)Cc2cc(NC(=O)CCCN(C)C)ccc2O[C@@H]1CN(C)S(=O)(=O)c1ccccc1	.	.	.	0.0	.
COC(=O)c1ccc(NC2=CC(=O)CC(C)(C)C2)cc1	-4.5	4.1	1.8	-0.5	43.6*
Nc1nc(N)c(N=O)c(OCC2CCCCC2)n1	0.2	0.5	-3.4	-2.6	34.3*
C/C(=N\Nc1ccc(F)cc1F)c1ccc(N2CCOCC2)cc1	-0.1	-0.8	1.0	.	8.2
Cc1cc2oc3cc(NCCC4CCCN4C)ccc3c(=O)c2cc1C (stereo not given)	-2.0	+	.	-0.6	23.1
N#Cc1nc(-c2cccs2)oc1NCc1ccco1	2.6	+	-4.7	1.4	19.7
Cc1nn(C)cc1/C=C/C(=O)c1ccccc1	-2.2	0.2	-3.1	3.6	36.0*
COc1ccc(S(=O)(=O)N(C)C[C@@H]2Oc3ccc(NS(=O)(=O)c4ccc(C)cc4)cc3CC(=O)N([C@H](C)CO)C[C@H]2C)cc1	.	.	.	-0.4	.
CC(=O)NC1C(=O)N(CCN2CCOCC2)c2ccc(Cl)cc21 (stereo not given)	-1.1	0.1	13.0*	2.2	-8.0
CN1C(=O)c2cc(NC(=O)c3cnccn3)ccc2OC[C@H]2O[C@H](CC(=O)O)CC[C@H]21	.	.	.	5.8	.
Cc1noc(C)c1S(=O)(=O)Nc1ccc2c(c1)CC(=O)N([C@H](C)CO)C[C@H](C)[C@@H](CN(C)S(=O)(=O)c1ccccc1)O2	.	.	.	3.5	.
COc1ccc(NC(=O)Nc2ccc3c(c2)C(=O)N([C@@H](C)CO)C[C@H](C)[C@H](CN(C)C(=O)Nc2ccc(F)cc2)OCCCC[C@H](C)O3)cc1	.	.	.	-2.2	.
N#Cc1c(SCC(=O)Nc2ccc(Cl)cc2Cl)sc2c(O)cc(=O)[nH]c12	0.0	1.1	1.1	-0.7	33.1*
CCn1c(CSc2nnc3ccccn23)nc2cc(C(=O)O)ccc21	13.3*	6.7	2.5	-0.2	1.5
CN1CCN(C(=O)c2cc3ccccc3oc2=O)CC1	-0.1	1.9	-3.9	8.4	1.5
N#Cc1nc(-c2cccs2)oc1NCc1ccccc1	-1.1	+	-1.9	1.2	22.2
CCOC(=O)C1CCCN(C(=O)c2cccc3ccccc23)C1 (stereo not given)	-2.4	-1.4	3.0	-0.6	-0.8
COc1ccc(OC)c(S(=O)(=O)N2CCC3(CC2)OCCN3S(=O)(=O)c2cccs2)c1	10.0*	1.3	.	-1.5	6.9
C[C@H](CO)N1C[C@H](C)[C@H](CN(C)C(=O)C2CCC2)Oc2cc(C#CC3CC3)ccc2S1(=O)=O	.	.	.	1.9	.
C[C@H](CO)N1C[C@H](C)[C@H](CN(C)Cc2ccc(C(=O)O)cc2)OCCCC[C@H](C)Oc2ccc(NS(=O)(=O)c3ccc(F)cc3)cc2C1=O	.	.	.	0.8	.
Cc1ccc(/C=C2\SC(=S)N(/N=C/c3cc([N+](=O)[O-])ccc3O)C2=O)o1	26.2*	-21.8	7.0	.	23.8
C[C@@H]1CN([C@H](C)CO)S(=O)(=O)c2ccc(-c3ccncc3)cc2O[C@H]1CN(C)C(=O)CC1CC1	.	.	.	1.6	.
SMILES	FadD28 FP inh	Mtb FBA inh	3CLpro inhibitor	BioA inh	GDH-TPI inh
Cc1cc(=O)[nH]c(N/N=C/c2ccc(-c3ccc(F)cc3)o2)n1	0.2	0.1	-1.5	-0.9	37.0*
COc1ccc(CN(C)C[C@H]2Oc3c(NC(=O)c4nc5ccccc5s4)cccc3C(=O)N([C@H](C)CO)C[C@@H]2C)cc1	.	.	.	8.8	.
NCC[C@@H]1CC[C@@H](NC(=O)C2CCC2)[C@H](CO)O1	.	.	.	-0.6	.
N#CCC(=O)Nc1ccc(C(=O)OCC(=O)Nc2cccc(C(F)(F)F)c2)cc1	11.2*	3.0	4.2	.	3.2
Cn1c2ccccc2c2c(C(=O)O)cn(C3CCCC3)c(=O)c21	-2.5	15.9	4.3	0.0	9.4
COc1ccc2oc(C(F)(F)C(F)(F)F)cc(=O)c2c1	0.4	6.5	-2.8	-0.9	15.1
COCC(=O)N1[C@H](C#N)[C@H](c2ccc(C3=CCCC3)cc2)[C@@H]1CO	.	.	.	-1.3	.
O=C(C1CCC1)N1C[C@@H]2[C@H](c3ccccc31)[C@@H](CO)N2C(=O)Cc1ccccn1	.	.	.	-4.7	.
Cc1ccc2c(c1)COc1c3ccc(C(=O)NCCO)cc3nn1-2	1.7	32.3*	.	0.3	16.4
C[C@H]1CN([C@@H](C)CO)S(=O)(=O)c2ccc(-c3ccc(F)cc3)cc2O[C@H]1CN(C)S(C)(=O)=O	.	.	.	2.0	.
CCCC(=O)Nc1ccc2c(c1)C(=O)N(C)[C@@H]1CC[C@@H](CC(=O)NCCN3CCCCC3)O[C@H]1CO2	.	.	.	-0.9	.
COc1cc(C2Oc3cc(C4Oc5cc(O)cc(O)c5C(=O)C4O)ccc3OC2CO)ccc1O (stereo not given)	-1.3	-2.4	-8.1	0.1	35.8*
Cc1ccc(S(=O)(=O)N(C)C[C@H]2Oc3ncc(C#CC4(O)CCCC4)cc3C(=O)N([C@@H](C)CO)C[C@H]2C)cc1	.	.	.	3.5	.
CS(=O)(=O)N1[C@@H]2c3cccc(=O)n3C[C@H]1[C@H](CO)[C@H]2C(=O)NCc1ccccc1	.	.	.	1.8	.
CCOc1ccc(-n2c(C)cc(/C=N/Nc3nc(C)cc(=O)[nH]3)c2C)cc1	-3.1	2.8	2.3	-0.4	36.2*
Cc1cc(NCCCn2ccnc2)n2nc(-c3ccc(Cl)cc3)cc2n1	-3.8	7.5	-5.6	.	0.6
COCCn1c(-c2ccco2)nc2nc3ccccc3nc21	1.0	+	1.8	-3.0	36.8*
Cc1nc2nc(SCC(=O)NCCN3CCOCC3)nn2c(C)c1Cc1ccccc1	-3.3	0.1	-6.4	.	-10.1
CO[C@H]1CN(C)C(=O)c2cc(NC(=O)Nc3cccc(Cl)c3)ccc2OC[C@@H](C)NC[C@@H]1C	.	.	.	1.5	.
COc1cc2c(c(OC)c1OC)C(=O)C(=Cc1ccccc1)O2	-4.9	-0.9	.	-0.1	35.8*
CC(=O)Nc1c(C#N)c(-c2ccccc2)c(C#N)c(=O)n1-c1ccc(C)cc1	-2.4	0.6	.	0.9	33.0*
c1coc(-c2nnc(-c3cccs3)o2)c1	-3.0	149.5*	-0.5	-0.4	6.4
Cc1cc2nc(-c3ccc[nH]c3=O)n(Cc3ccc(F)cc3)c2cc1C	.	198.4*	2.4	-0.4	13.6
CCCCCC(=O)N/N=C/c1cc(Br)c(O)c(OC)c1	-0.8	6.2	-4.0	.	28.6
CCN(Cc1ccccc1)c1ccc(/C=N/NC(=O)c2cccc(S(=O)(=O)N3CCOCC3)c2)cc1	-0.1	4.0	-1.0	-0.4	43.2*
CC1(C)CC(=O)C=C(Nc2ccc([N+](=O)[O-])cc2)C1	-1.0	-3.2	3.5	16.2	47.1*
COc1cc(/C=N/NC(=O)c2ccc(NC(=O)C3CCCCC3)cc2)ccc1O	-0.6	-2.4	-2.7	-0.5	35.0*
